Test results: PubChem BioAssay (Tox21)
Several values for one entry are separate records, joined by “and”; a condition that tells them apart may be missing. Equal entries are not always repeated. Values without a mark were called inactive. Results filed as inconclusive are left out. Entries that show only a call come without a potency. Activity calls are given as the source filed them. Unless noted, calls follow the shape of the dose curve; as a rule, active = well fitted curve in the direction sought with a large enough effect in the repeat runs; inconclusive = weak or mixed curves; inactive = no such curve, though single readings can be large; an effect the other way counts as inactive or inconclusive.

Experiments:
[1] = qHTS assay for small molecules that induce genotoxicity in human embryonic kidney cells expressing luciferase-tagged ATAD5 (AID 651632); also: nearly all actives have a fitted effect of over 15% in size
Summary of the method: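 Increased luciferase signal from ATAD5-tagged reporter cells indicates DNA-damage-driven ATAD5 induction. HEK293T cells are treated for 16 hr at 37C before detection with Amplite.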

[2] = qHTS assay for small molecules that induce genotoxicity in human embryonic kidney cells expressing luciferase-tagged ATAD5 - cell viability (AID 651634; calls by dose curve; also: nearly all actives have a fitted effect of over 25% in size; also: potency is read from the fitted curve at half-maximal effect)
Summary of the method: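 Cytotoxicity counterscreen in HEK293T cells bearing an ATAD5-luciferase reporter: live-cell protease activity measured by CellTiter-Fluor fluorescence after 15.5 hr compound exposure.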

[3] = qHTS assay for small molecule disruptors of the mitochondrial membrane potential - cell viability (AID 720634; calls by dose curve; also: nearly all actives have a fitted effect of over 20% in size; also: potency is read from the fitted curve at half-maximal effect)
Summary of the method: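 After overnight attachment at 37 C, HepG2 cells received compound or DMSO vehicle for 1 hr. Viability is then taken from ATP-driven luminescence following a 30 min room-temperature CellTiter-Glo step.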

[4] = qHTS assay to test for compound auto fluorescence at 590 nm (red) in HepG2 cells (AID 720674)
Summary of the method: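 Fluorescence at 590 nm emission following 540 nm excitation was recorded from HepG2 wells one hour after compound transfer, with DMSO-only wells as vehicle and Rose Bengal sodium equivalency as the scale.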

[5] = qHTS assay to test for compound auto fluorescence at 535 nm (green) in HepG2 cells (AID 720675)
[6] = qHTS assay to test for compound auto fluorescence at 460 nm (blue) in HEK293 cells (AID 720678)
Summary of the method: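 Intrinsic compound fluorescence is recorded in live HEK293 cultures after overnight incubation at 37C, 5% CO2, using excitation 405 nm and emission 460 nm. Values are referenced to triamterene.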

[7] = qHTS assay to test for compound auto fluorescence at 535 nm (green) in HEK293 cells (AID 720680)
[8] = qHTS assay to test for compound auto fluorescence at 460 nm (blue) in HEK293 cell free culture (AID 720681)
Summary of the method: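 Compounds were added to cell-free DMEM with 10% FBS and fluorescence read directly. The blue channel used 405 nm excitation and 460 nm emission, with triamterene as the reference fluorophore.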

[9] = qHTS assay to test for compound auto fluorescence at 535 nm (green) in HEK293 cell free culture (AID 720682)
Summary of the method: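 Fluorescein serves as the green reference fluorophore; each compound's intrinsic emission at 535 nm (excitation 485 nm) is reported as an equivalent amount of that dye, measured in serum-containing DMEM without cells.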

[10] = qHTS assay to test for compound auto fluorescence at 590 nm (red) in HEK293 cell free culture (AID 720683)
Summary of the method: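 Cell-free wells of DMEM with 10% FBS received compound, and intrinsic fluorescence was read at excitation/emission 540/590 nm. Values expressed as equivalence to Rose Bengal sodium.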

[11] = qHTS assay to test for compound auto fluorescence at 590 nm (red) in HepG2 cell free culture (AID 720684)
Summary of the method: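 Compounds are added to culture medium (MEM, 10% FBS) lacking cells, then fluorescence is read at excitation 540 nm, emission 590 nm, with Rose Bengal sodium as the equivalency standard.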

[12] = qHTS assay to test for compound auto fluorescence at 460 nm (blue) in HepG2 cell free culture (AID 720685)
Summary of the method: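 Compound (23 nL) or DMSO pinned into cell-free MEM with 10% FBS; blue fluorescence read at 405/460 nm excitation/emission, expressed as auto-fluorescence equivalency to triamterene.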

[13] = qHTS assay to test for compound auto fluorescence at 535 nm (green) in HepG2 cell free culture (AID 720686)
[14] = qHTS assay to test for compound auto fluorescence at 460 nm (blue) in HepG2 cells (AID 720687)
Summary of the method: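 HepG2 cells in MEM with 10% FBS, attached overnight at 37 C, were exposed to compound or DMSO for 1 hr at 37 C, 5% CO2. Blue fluorescence was read at 405/460 nm, with triamterene as reference fluorophore.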

[15] = qHTS assay to test for compound auto fluorescence at 590 nm (red) in HEK293 cells (AID 720679)
Summary of the method: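 Red autofluorescence, HEK293 cells: 2,000 cells/well; attach 4-5 hr 37C; add 23 nL cpd or DMSO; incubate o/n 37C 5% CO2; read Ex540/Em590; Rose Bengal sodium reference.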

[16] = target: Glucocorticoid receptor (Homo sapiens) (UniProt P04150); assay: qHTS assay to identify small molecule antagonists of the glucocorticoid receptor (GR) signaling pathway (AID 720692; active = well fitted inhibition curve with a large enough effect in the signal ratio in the repeat runs, not every such curve was filed as active; the % refers to the signal ratio; also: potency is read from the fitted curve at half-maximal effect)
Summary of the method: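 Cells plated, rested 4 h at 37 C/5% CO2; compounds in DMSO pin-transferred; dexamethasone added to 5 nM final; 18 h at 37 C; B/G FRET substrate added, 2 h room temperature; fluorescence measured.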

[17] = qHTS assay for small molecule agonists of the p53 signaling pathway - cell viability (AID 651633; calls by dose curve; also: nearly all actives have a fitted effect of over 30% in size; also: potency is read from the fitted curve at half-maximal effect)
Summary of the method: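 p53RE-bla cells were treated with compound for 16 hours at 37 C. Cytotoxicity was then measured as CellTiter-Glo luminescence after 30 min at room temperature.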

[18] = target: Glucocorticoid receptor (Homo sapiens) (UniProt P04150); assay: qHTS assay to identify small molecule agonists of the glucocorticoid receptor (GR) signaling pathway (AID 720691; active = well fitted activation curve with a large enough effect in the signal ratio in the repeat runs, not every such curve was filed as active; the % refers to the signal ratio)
Summary of the method: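 Agonist mode in a HeLa line carrying a GRE-controlled beta-lactamase reporter. Compounds act for 18 h at 37 C before a 2 h room-temperature FRET substrate step and fluorescence reading.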

[19] = qHTS assay for small molecule disruptors of the mitochondrial membrane potential (AID 720635); also: potency is read from the fitted curve at half-maximal effect
Summary of the method: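 HepG2 cells exposed to compound 1 hr at 37C, then Mito-MPS dye 30 min. Ratio read of aggregate (540/590 nm) versus monomer (490/535 nm) fluorescence.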

Sequence of Glucocorticoid receptor (Homo sapiens) (P04150 whole entry, looked up): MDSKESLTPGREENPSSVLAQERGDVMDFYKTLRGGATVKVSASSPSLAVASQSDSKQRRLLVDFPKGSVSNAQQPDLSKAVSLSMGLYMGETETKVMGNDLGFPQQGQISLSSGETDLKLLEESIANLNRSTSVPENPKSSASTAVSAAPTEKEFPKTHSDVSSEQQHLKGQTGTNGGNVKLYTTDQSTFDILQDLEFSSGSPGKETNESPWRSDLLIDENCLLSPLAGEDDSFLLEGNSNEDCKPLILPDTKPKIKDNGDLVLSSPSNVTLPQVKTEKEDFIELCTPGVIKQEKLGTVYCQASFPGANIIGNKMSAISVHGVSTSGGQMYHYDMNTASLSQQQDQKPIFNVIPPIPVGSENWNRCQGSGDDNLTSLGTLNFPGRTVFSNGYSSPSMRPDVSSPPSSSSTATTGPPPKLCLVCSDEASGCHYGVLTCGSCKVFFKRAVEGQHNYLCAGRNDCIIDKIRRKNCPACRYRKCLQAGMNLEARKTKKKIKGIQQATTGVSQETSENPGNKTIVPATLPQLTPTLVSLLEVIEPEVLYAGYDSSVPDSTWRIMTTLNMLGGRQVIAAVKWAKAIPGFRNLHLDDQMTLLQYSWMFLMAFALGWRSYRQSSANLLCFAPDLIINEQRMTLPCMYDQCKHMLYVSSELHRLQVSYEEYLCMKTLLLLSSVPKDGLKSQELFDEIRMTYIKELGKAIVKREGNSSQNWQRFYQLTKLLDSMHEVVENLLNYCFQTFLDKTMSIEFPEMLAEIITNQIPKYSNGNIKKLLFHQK

Structure (SMILES)	Potency [1]	Potency [2]	Potency [3]	outcome [4]	outcome [5]	outcome [6]	outcome [7]	outcome [8]	outcome [9]	outcome [10]	outcome [11]	outcome [12]	outcome [13]	outcome [14]	outcome [15]	Potency [16]	Potency [17]	outcome [18]	Potency [19]
O=C(O)C1(c2ccc3c(c2)OC[C@H](Cc2ccc(-c4ccccc4)cc2)[C@H]3O)CCCC1	inactive	inactive	inactive	inactive	inactive	inactive	inactive	inactive	inactive	inactive	inactive	inactive	inactive	inactive	–	–	–	–	–
O=C(NC(=O)c1c(F)cccc1F)Nc1ccc(OC(F)(F)C(F)OC(F)(F)F)c(Cl)c1 (stereo unspecified)	inactive	–	inactive	inactive	inactive	inactive	inactive	inactive	inactive	inactive	inactive	inactive	inactive	inactive	inactive	inactive	–	–	–
O=[N+]([O-])c1cc(C(F)(F)F)cc([N+](=O)[O-])c1Cl	inactive	–	–	inactive	inactive	inactive	inactive	–	inactive	inactive	inactive	inactive	inactive	inactive	inactive	inactive	inactive	inactive	–
C[C@H]1CNCCc2ccc(Cl)cc21	inactive	inactive	inactive	inactive	inactive	inactive	inactive	inactive	inactive	inactive	inactive	inactive	inactive	inactive	inactive	inactive	–	inactive	inactive
NS(=O)(=O)C(F)(F)C(F)(F)C(F)(F)C(F)(F)C(F)(F)C(F)(F)C(F)(F)C(F)(F)F	inactive	inactive	–	inactive	inactive	inactive	inactive	–	inactive	inactive	inactive	inactive	inactive	inactive	inactive	–	–	–	1.93 µM (active)
[CH3][Sn]([CH3])([Cl])[Cl]	inactive	–	inactive	–	inactive	inactive	inactive	inactive	inactive	inactive	inactive	inactive	inactive	inactive	inactive	–	–	–	–
ClP(Cl)(Cl)(Cl)Cl	inactive	–	inactive	inactive	inactive	inactive	inactive	inactive	inactive	inactive	inactive	inactive	inactive	inactive	inactive	inactive	inactive	inactive	–
CCOP(=S)(OCC)SCn1nnc2ccccc2c1=O	inactive	–	27.3 µM (active)	inactive	inactive	inactive	inactive	inactive	inactive	inactive	inactive	inactive	inactive	inactive	inactive	–	–	inactive	27.3 µM (active)
OC(c1ccc(Cl)cc1)(c1ccc(Cl)cc1)c1cccnc1	inactive	–	inactive	inactive	inactive	inactive	inactive	inactive	inactive	inactive	inactive	inactive	inactive	inactive	inactive	49 µM (active)	–	–	54.5 µM (active)
CN1[C@@H]2CC[C@H]1CC(OC(=O)c1cc(Cl)cc(Cl)c1)C2 (stereo partly specified)	inactive	–	inactive	inactive	inactive	inactive	inactive	inactive	inactive	inactive	inactive	inactive	inactive	–	inactive	–	inactive	inactive	–
C/C(=C\c1ccccc1)[N+](=O)[O-]	inactive	24.3 µM (active)	inactive	inactive	inactive	inactive	inactive	inactive	inactive	inactive	inactive	inactive	inactive	inactive	inactive	–	–	–	30.6 µM (active)
CCCCC(O)(Cn1cncn1)c1ccc(Cl)cc1Cl (stereo unspecified)	inactive	–	–	inactive	inactive	inactive	inactive	–	inactive	inactive	inactive	inactive	inactive	inactive	inactive	–	–	inactive	54.4 µM (active)
O=C1c2ccccc2C(=O)C1C(=O)C(c1ccccc1)c1ccccc1	inactive	inactive	inactive	–	inactive	inactive	inactive	inactive	inactive	inactive	inactive	inactive	inactive	–	inactive	21.3 µM (active)	–	–	21.1 µM (active)
O=C(Nc1ccccc1)Nc1ccnc(Cl)c1	inactive	–	inactive	inactive	inactive	inactive	inactive	inactive	inactive	inactive	inactive	inactive	inactive	–	inactive	54.9 µM (active)	inactive	–	–
O=C1CN=C(c2ccccc2)c2cc(Cl)ccc2N1CC1CC1	inactive	–	inactive	–	inactive	inactive	inactive	inactive	inactive	inactive	inactive	inactive	inactive	inactive	inactive	45.8 µM (active)	–	inactive	–
O=C(OC1CCCCC1)c1ccccc1C(=O)OC1CCCCC1	inactive	–	–	inactive	inactive	inactive	inactive	inactive	inactive	inactive	inactive	inactive	inactive	inactive	inactive	–	inactive	inactive	28.8 µM (active)
O=C(O)C(F)(F)C(F)(F)C(F)(F)C(F)(F)C(F)(F)C(F)(F)C(F)(F)C(F)(F)C(F)(F)F	inactive	–	inactive	inactive	inactive	inactive	inactive	–	inactive	inactive	inactive	inactive	inactive	inactive	–	inactive	–	inactive	–
CCOP(=S)(Oc1ccc([N+](=O)[O-])cc1)c1ccccc1 (stereo unspecified)	inactive	inactive	–	–	inactive	inactive	inactive	inactive	inactive	inactive	inactive	inactive	inactive	inactive	inactive	–	–	–	–

Structure (SMILES)	Potency [1]	Potency [2]	Potency [3]	outcome [4]	outcome [5]	outcome [6]	outcome [7]	outcome [8]	outcome [9]	outcome [10]	outcome [11]	outcome [12]	outcome [13]	outcome [14]	outcome [15]	Potency [16]	Potency [17]	outcome [18]	Potency [19]
Nc1ccc([N+](=O)[O-])cc1[N+](=O)[O-]	–	15 µM (active)	inactive	–	inactive	inactive	inactive	inactive	inactive	inactive	inactive	inactive	inactive	inactive	inactive	–	inactive	–	–
C=C(C#N)CCC#N	–	inactive	inactive	inactive	inactive	inactive	inactive	–	inactive	inactive	inactive	inactive	inactive	inactive	–	inactive	–	inactive	–
N#CCC#N	–	inactive	inactive	–	inactive	inactive	inactive	inactive	inactive	inactive	inactive	inactive	inactive	–	–	inactive	inactive	–	–
CO/N=C(/C(=O)OC)c1ccccc1COc1ccccc1C	–	inactive	–	inactive	inactive	inactive	inactive	inactive	inactive	inactive	inactive	inactive	inactive	inactive	inactive	–	–	inactive	–
O=C=Nc1ccc(Cl)cc1	–	–	21.7 µM (active)	inactive	inactive	inactive	inactive	–	inactive	inactive	inactive	inactive	inactive	inactive	inactive	–	inactive	–	0.172 µM (active)
COC(=O)C(Br)CBr (stereo unspecified)	–	inactive	inactive	inactive	inactive	inactive	inactive	inactive	inactive	inactive	inactive	inactive	inactive	inactive	–	inactive	inactive	inactive	–
O=C1C(=O)c2cccc3cccc1c23	–	–	–	inactive	inactive	inactive	inactive	inactive	inactive	inactive	inactive	inactive	inactive	inactive	–	–	inactive	–	54.4 µM (active)
Cl/C=C\Cl	–	inactive	inactive	inactive	inactive	inactive	inactive	inactive	inactive	inactive	inactive	inactive	inactive	inactive	inactive	inactive	inactive	–	inactive
O=Cc1ccc(Cl)cc1Cl	–	inactive	inactive	inactive	inactive	inactive	inactive	inactive	inactive	inactive	inactive	inactive	inactive	inactive	inactive	–	inactive	inactive	–
Oc1ccc(Cl)c(Cl)c1Cl	–	inactive	inactive	inactive	inactive	inactive	inactive	inactive	inactive	inactive	inactive	inactive	inactive	inactive	–	inactive	inactive	inactive	4.49 µM (active)
Cl/C=C\C[N+]12CN3CN(CN(C3)C1)C2	–	inactive	inactive	–	inactive	inactive	inactive	inactive	inactive	inactive	inactive	inactive	inactive	inactive	inactive	–	inactive	inactive	inactive
Clc1cccc(SC2CCNCC2)n1	–	inactive	inactive	inactive	inactive	inactive	inactive	inactive	inactive	inactive	inactive	inactive	inactive	–	–	–	–	–	–
C(=NC1CCCCC1)=NC1CCCCC1	–	30.8 µM (active) and 43.3 µM (active)	5.48 µM (active)	–	inactive	inactive	inactive	–	inactive	inactive	inactive	inactive	inactive	inactive	inactive	–	30.8 µM (active) and 17.2 µM (active)	–	–
CC(C)(C)c1cc([N+](=O)[O-])cc([N+](=O)[O-])c1O	–	6.09 µM (active)	–	inactive	inactive	inactive	inactive	inactive	inactive	inactive	inactive	inactive	inactive	inactive	inactive	–	–	inactive	0.484 µM (active)
C=CC[C@]1(O)CC[C@H]2[C@@H]3CCC4=CC(=O)CCC4=C3C=C[C@@]21C	–	–	inactive	–	inactive	inactive	inactive	–	inactive	inactive	inactive	inactive	inactive	inactive	–	0.301 µM (active)	inactive	inactive	inactive
O=[Se]=O	–	–	–	–	inactive	inactive	inactive	inactive	inactive	inactive	inactive	inactive	inactive	inactive	–	inactive	inactive	inactive	–
C=CC(=O)OCC(C)O (stereo unspecified)	–	inactive	inactive	inactive	inactive	inactive	inactive	inactive	inactive	inactive	inactive	inactive	inactive	inactive	inactive	–	–	–	inactive
Clc1cc(C(Cl)(Cl)Cl)cnc1Cl	–	inactive	inactive	inactive	inactive	inactive	inactive	inactive	inactive	inactive	inactive	inactive	inactive	–	inactive	–	inactive	–	–
